# According to PubChem BioAssay (NCATS):
# Results filed as inconclusive are left out. The source made the active and inactive calls. Unless noted, calls come from the whole dose curve.
# Legend:
# [1] = biological target: N-terminal Xaa-Pro-Lys N-methyltransferase 1 (Homo sapiens) (UniProt Q9BV86); experiment: Confirmatory qHTS for Inhibitors of N-terminal methyltransferase 1 (NTMT1): MTaseGlo Assay (AID 1645874; active = well fitted curve in the direction sought with a large enough effect; an effect the other way counts as inactive or inconclusive;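 note: luminescence from SAH made as NTMT1 methylates SPKRIA peptide using SAM; 0% = DMSO control and -100% = no-enzyme control; nearly all actives have a fitted effect of over 65% in size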)
# Procedure, shortened: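 Compounds are incubated with 125 nM NTMT1 and 100 uM SAM for 15 min before the SPKRIA peptide (1 uM) starts a 30 min room-temperature methylation. SAH is measured by coupled luciferase luminescence and curves fitted to a Hill equation.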
# [2] = Primary qHTS to identify inhibitors of SARS-CoV-2 cell entry (AID 1645846); conditions: SARS-CoV-2 pseudovirus cell entry assay, luminescence; activity change, negative = inhibition: at 57.1 µM (top of the series) unless noted; note: nearly all actives have a fitted effect of over 45% in size; note: potency is the fitted concentration of half-maximal effect
# Procedure, shortened: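 Inhibition of spike-mediated entry was scored in human ACE2-transfected Expi293F cells. Particles were MLV-pseudotyped with Wuhan-Hu-1 S carrying a 19-aa C-terminal deletion; signal was luciferase after two days, scaled between spike PP and fusion-protein-free PP.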
# [3] = VSVG counterscreen qHTS to identify inhibitors of SARS-CoV-2 cell entry (AID 1645847); note: potency is the fitted concentration of half-maximal effect; nearly all actives have a fitted effect of over 65% in size
# Procedure, shortened: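 Luminescence from a luciferase reporter, normalised to bald particle and VSV-G pseudotyped particle wells, is the read-out. Cells are HEK293 expressing human ACE2, exposed to compound 1 h before a 48 h particle infection at 37 °C.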
# [4] = Primary qHTS for inhibitors of nuclear receptor binding SET domain protein 2 (NSD2) in an isogenic RCH-ACV NSD2 p.E1099K mutant (9B) (AID 1645876; active = well fitted curve in the direction sought with a large enough effect; an effect the other way counts as inactive or inconclusive; note: nearly all actives have a fitted effect of over 70% in size; note: potency is the fitted concentration of half-maximal effect)
# [5] = biological target: Glutathione peroxidase 1 (Homo sapiens) (UniProt P07203); experiment: Primary qHTS Assay for Inhibitors of Recombinant Selenoprotein Glutathione Peroxidase 1 (GPX1) (AID 1845191; active = well fitted curve in the direction sought with a large enough effect; an effect the other way counts as inactive or inconclusive; note: nearly all actives have a fitted effect of over 65% in size)
# Procedure, shortened: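 10 nM GPX1 + cpd, 30 min RT; start w/ 1 mM GSH, 0.5 mM cumene hydroperoxide, 0.5 mM NADPH, 100 nM GR, 0.01% BSA; buffer 50 mM Tris-HCl pH 7.5, 2 mM EDTA, 150 mM NaCl; Fl 340/450, 0 & 15 min.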
# [6] = KB-8-5-11 P-gp reporter qHTS against the NCATS DSHEA and TCM libraries (AID 1919977; active = well fitted curve in the direction sought with a large enough effect; an effect the other way counts as inactive or inconclusive; note: 0% is about no effect)
# Procedure, shortened: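 KB-8-5-11, 500 cells/well, DMEM/10% FBS without colchicine; 4 h attach; cpd titrations, 72 h, 37C/5% CO2; CellTiter-Glo, 30 min RT, luminescence.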
# [7] = biological target: Glucocorticoid receptor (Homo sapiens) (UniProt P04150); experiment: GR-GFP Redistribution (AID 450;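 active = compounds whose dose series gives a full or clear partial fitted curve of increased nuclear translocation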; note: potency is the fitted concentration of half-maximal effect); conditions: U2OS GR-GFP nuclear translocation, laser cytometry, 2 h
# [8] = biological target: Glucocorticoid receptor (Homo sapiens) (UniProt P04150); experiment: GR-EFC Redistribution (AID 451); conditions: CHO-K1 GR-EFC translocation, beta-gal luminescence, 2 h; note: potency is the fitted concentration of half-maximal effect
# Procedure, shortened: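 Translocation of GR-ED fusion to nuclear EA restores b-gal, read by luminescence after 1 h room-temperature detection. Engineered CHO-K1 biosensor cells, 1,000/well, exposed 2 h at 37 C to titrations up to 46 uM final.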
# [9] = biological target: 3',5'-cyclic-AMP phosphodiesterase 4B (Homo sapiens) (UniProt Q07343); experiment: qHTS Assay for Inhibitors of PDE-IV (AID 607; active = well fitted activation curve with a large enough effect in the main read-out, with a control signal flat, not every such curve was filed as active; note: % of control where 0% means no effect)
# Procedure, shortened: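 Live HEK293 cells with a modified cyclic nucleotide-gated (CNG) channel report intracellular cAMP via membrane-potential dye fluorescence (ex 535/em 590 nm). Endogenous PDE-IV was targeted. Compounds were tested at up to 22.9 uM final; RO 20-1724 100 uM served as control.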
# [10] = biological target: Cytochrome P450 3A4 (Homo sapiens) (UniProt P08684); experiment: qHTS Assay for Activators of Cytochrome P450 3A4 (AID 885; active = well fitted curve in the direction sought with a large enough effect; an effect the other way counts as inactive or inconclusive; note: nearly all actives have a fitted effect of over 65% in size)
# Procedure, shortened: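 Quantitative HTS format: compounds preincubated with 20nM human CYP3A4 and Luciferin-PPXE substrate at KM, reaction started by NADPH regeneration, stopped after 60 min, luciferase luminescence read 20 min later.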
# [11] = biological target: Ubiquitin carboxyl-terminal hydrolase 1 (Homo sapiens) (UniProt O94782); experiment: Inhibitors of USP1/UAF1: Pilot qHTS (AID 504865; active = well fitted curve in the direction sought with a large enough effect; an effect the other way counts as inactive or inconclusive;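 note: rhodamine fluorescence freed from ubiquitin-rhodamine substrate followed over time; top concentration of the series differs between compounds; % is set by controls: 0 for no effect and ±100 for the full control effect; nearly all actives have a fitted effect of over 35% in size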)
# Procedure, shortened: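 In 50mM HEPES pH 7.8 containing 0.5mM EDTA, 1mM TCEP, 0.1 mg/ml BSA and 0.01% Tween-20, 1nM USP1/UAF1 is exposed to compound for 15 min, then Ub-Rho (150nM final) is added and fluorescence is read over time.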
# [12] = biological target: DNA dC->dU-editing enzyme APOBEC-3G (Homo sapiens) (UniProt Q9HC16); experiment: qHTS for inhibitors of Vif-A3G interactions: Validation (AID 588379; active = well fitted curve in the direction sought with a large enough effect; an effect the other way counts as inactive or inconclusive; note: 0% is about no effect)
# Procedure, shortened: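 HeLa cells stably expressing Vif and A3G-eYFP, 700 cells/well, incubated overnight at 37 deg C, then exposed to compound overnight at 37 deg C. Inhibition of Vif-mediated degradation read as increased yellow fluorescence (Ex 488/Em 500-530) by laser-scanning cytometry.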
# [13] = biological target: Phospholipid hydroperoxide glutathione peroxidase GPX4 (Homo sapiens) (UniProt P36969); experiment: Primary qHTS Assay for Inhibitors of Recombinant Selenoprotein Glutathione Peroxidase 4 (GPX4) (AID 1845192; active = well fitted curve in the direction sought with a large enough effect; an effect the other way counts as inactive or inconclusive)
# Procedure, shortened: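 NADPH consumption, followed by fluorescence at 340/450 nm between 0 and 15 min, reports GPX4 activity via coupled glutathione reductase (100 nM). Enzyme 200 nM was pre-exposed to compound 30 min; 0.5 mM cumene hydroperoxide and 1 mM GSH served as substrates.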
# [14] = qHTS drug screen for cell cycle checkpoint inhibitors in PARPi-resistant BRCA-mutant ovarian cancer cell lines. (AID 1963452); conditions: PEO1/OlaR viability, CellTiter-Glo luminescence, 96 h, stronger effect = lower value
# Procedure, shortened: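 PEO1, PEO4 and PEO1/OlaR ovarian cancer cells, 600 per well, exposed 96 h at 37C to a dilution series. Viability read by CellTiter-Glo luminescence, normalized to DMSO and empty wells; activity summarized as Z-AUC.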
# Sequence of Glutathione peroxidase 1 (Homo sapiens) (P07203 whole entry, looked up): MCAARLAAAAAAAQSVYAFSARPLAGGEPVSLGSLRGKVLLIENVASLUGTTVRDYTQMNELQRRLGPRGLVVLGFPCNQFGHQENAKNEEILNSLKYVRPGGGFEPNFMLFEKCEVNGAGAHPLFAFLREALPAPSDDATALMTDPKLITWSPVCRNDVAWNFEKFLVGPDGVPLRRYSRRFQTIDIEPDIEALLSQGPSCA
# Sequence of Glucocorticoid receptor (Homo sapiens) (P04150 whole entry, looked up, the tested form may be a part): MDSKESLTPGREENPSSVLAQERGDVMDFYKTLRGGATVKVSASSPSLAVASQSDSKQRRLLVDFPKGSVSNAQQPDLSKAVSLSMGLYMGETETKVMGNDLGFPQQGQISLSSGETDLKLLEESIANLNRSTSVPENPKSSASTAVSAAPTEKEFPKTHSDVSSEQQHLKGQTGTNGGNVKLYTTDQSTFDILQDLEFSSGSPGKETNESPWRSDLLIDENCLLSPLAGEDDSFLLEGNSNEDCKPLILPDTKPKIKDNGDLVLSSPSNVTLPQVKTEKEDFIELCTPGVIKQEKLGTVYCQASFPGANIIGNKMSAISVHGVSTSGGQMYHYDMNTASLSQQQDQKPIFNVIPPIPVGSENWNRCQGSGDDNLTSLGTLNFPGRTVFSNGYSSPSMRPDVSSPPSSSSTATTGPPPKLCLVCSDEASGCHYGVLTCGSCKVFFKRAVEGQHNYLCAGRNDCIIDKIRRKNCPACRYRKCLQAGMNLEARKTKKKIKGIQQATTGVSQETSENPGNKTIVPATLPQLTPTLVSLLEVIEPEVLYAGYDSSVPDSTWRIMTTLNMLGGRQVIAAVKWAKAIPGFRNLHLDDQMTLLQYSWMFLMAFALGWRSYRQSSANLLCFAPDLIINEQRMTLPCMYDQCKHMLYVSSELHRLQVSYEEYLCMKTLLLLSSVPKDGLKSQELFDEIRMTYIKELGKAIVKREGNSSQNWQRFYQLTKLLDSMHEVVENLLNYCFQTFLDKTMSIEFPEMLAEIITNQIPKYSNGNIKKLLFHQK
# Sequence of N-terminal Xaa-Pro-Lys N-methyltransferase 1 (Homo sapiens) (Q9BV86 whole entry, looked up): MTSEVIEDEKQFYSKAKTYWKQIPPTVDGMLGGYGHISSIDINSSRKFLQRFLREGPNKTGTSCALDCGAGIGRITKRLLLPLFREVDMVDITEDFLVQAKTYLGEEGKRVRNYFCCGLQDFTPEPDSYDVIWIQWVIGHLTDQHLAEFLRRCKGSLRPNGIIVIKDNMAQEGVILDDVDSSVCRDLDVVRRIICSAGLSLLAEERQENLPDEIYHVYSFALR
# Sequence of Phospholipid hydroperoxide glutathione peroxidase GPX4 (Homo sapiens) (P36969 whole entry, looked up): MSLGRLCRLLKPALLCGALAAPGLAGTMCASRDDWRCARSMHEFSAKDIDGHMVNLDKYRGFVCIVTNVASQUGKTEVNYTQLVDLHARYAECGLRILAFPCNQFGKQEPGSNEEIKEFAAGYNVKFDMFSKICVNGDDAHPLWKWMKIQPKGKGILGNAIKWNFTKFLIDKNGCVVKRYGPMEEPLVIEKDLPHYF
# Sequence of Ubiquitin carboxyl-terminal hydrolase 1 (Homo sapiens) (O94782 whole entry, looked up): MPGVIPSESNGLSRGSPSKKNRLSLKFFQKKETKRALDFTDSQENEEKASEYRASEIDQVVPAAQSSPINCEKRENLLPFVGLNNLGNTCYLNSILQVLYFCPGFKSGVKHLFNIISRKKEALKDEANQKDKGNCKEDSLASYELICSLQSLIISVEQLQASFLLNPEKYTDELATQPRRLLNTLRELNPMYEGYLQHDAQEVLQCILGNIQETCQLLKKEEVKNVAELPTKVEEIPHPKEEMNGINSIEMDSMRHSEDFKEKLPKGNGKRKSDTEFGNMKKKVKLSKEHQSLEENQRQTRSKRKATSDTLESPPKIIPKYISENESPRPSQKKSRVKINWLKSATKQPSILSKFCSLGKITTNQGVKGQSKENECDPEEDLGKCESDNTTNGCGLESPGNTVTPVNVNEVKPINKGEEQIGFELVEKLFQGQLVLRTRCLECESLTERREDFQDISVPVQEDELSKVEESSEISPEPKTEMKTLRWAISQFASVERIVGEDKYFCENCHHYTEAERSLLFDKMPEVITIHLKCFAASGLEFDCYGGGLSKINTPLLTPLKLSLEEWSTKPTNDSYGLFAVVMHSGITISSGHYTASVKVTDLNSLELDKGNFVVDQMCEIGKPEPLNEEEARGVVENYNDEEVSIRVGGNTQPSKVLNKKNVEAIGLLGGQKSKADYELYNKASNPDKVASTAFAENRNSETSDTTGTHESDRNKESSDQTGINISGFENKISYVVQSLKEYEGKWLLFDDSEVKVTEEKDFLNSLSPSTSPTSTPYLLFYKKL
# Sequence of DNA dC->dU-editing enzyme APOBEC-3G (Homo sapiens) (Q9HC16 whole entry, looked up): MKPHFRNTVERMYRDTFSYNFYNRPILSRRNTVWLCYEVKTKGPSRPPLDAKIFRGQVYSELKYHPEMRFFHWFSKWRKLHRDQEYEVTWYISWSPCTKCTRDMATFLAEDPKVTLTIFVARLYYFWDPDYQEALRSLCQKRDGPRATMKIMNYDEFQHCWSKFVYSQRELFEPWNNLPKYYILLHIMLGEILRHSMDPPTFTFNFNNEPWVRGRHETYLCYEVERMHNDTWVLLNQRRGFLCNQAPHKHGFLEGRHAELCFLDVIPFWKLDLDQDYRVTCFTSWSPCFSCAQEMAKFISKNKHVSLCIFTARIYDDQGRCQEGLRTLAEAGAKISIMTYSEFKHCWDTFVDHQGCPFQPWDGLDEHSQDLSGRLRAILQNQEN
# Sequence of Cytochrome P450 3A4 (Homo sapiens) (P08684 whole entry, looked up): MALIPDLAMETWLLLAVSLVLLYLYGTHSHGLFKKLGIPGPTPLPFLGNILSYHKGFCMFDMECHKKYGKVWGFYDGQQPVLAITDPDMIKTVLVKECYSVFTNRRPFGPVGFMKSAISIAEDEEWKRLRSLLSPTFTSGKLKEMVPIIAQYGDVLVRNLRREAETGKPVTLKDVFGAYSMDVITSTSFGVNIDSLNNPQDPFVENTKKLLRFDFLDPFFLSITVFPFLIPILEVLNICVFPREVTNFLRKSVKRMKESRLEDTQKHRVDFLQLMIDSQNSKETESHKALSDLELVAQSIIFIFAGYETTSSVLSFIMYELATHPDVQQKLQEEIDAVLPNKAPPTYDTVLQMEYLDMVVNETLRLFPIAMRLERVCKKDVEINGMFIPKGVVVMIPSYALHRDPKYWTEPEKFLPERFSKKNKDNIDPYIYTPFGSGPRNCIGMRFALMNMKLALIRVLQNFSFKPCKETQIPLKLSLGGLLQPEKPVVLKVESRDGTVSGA
# Sequence of 3',5'-cyclic-AMP phosphodiesterase 4B (Homo sapiens) (Q07343 whole entry, looked up): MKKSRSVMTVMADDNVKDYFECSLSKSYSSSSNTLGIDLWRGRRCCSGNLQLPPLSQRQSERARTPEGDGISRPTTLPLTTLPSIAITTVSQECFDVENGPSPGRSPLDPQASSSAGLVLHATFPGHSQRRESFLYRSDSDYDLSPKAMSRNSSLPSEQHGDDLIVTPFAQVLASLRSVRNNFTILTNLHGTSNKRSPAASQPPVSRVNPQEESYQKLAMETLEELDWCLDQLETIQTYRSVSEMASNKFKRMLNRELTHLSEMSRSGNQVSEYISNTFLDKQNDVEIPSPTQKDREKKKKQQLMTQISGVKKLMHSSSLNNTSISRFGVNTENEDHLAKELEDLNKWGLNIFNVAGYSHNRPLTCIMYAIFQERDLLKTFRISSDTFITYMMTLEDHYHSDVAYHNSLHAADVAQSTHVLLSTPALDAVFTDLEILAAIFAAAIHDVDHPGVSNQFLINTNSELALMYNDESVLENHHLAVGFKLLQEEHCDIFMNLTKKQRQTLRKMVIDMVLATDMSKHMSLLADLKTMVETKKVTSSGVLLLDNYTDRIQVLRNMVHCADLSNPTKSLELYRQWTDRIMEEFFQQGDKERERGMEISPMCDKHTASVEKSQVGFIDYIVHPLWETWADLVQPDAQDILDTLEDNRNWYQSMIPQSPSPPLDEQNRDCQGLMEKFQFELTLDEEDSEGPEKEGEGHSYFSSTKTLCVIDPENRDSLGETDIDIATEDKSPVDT
structure (smiles),measurement,setting,value
CCOc1ccc(CN(CCc2ccc3c(c2)OCO3)Cc2cccc(Br)c2)cc1,outcome,[1],inactive
Cc1ccc([N+](=O)[O-])cc1S(=O)(=O)N(C)/N=C/c1cnc2ccc(Br)cn12,"activity change, negative = inhibition",[2],-94.8%
CC[C@]1(O)CC2CN(CCc3c([nH]c4ccccc34)[C@@](C(=O)OC)(c3cc4c(cc3OC)N(C)[C@H]3[C@@](O)(C(=O)OC)[C@H](OC(C)=O)[C@]5(CC)C=CCN6CC[C@]43[C@@H]65)C2)C1 (some centres not stated),Potency,[3],0.0383 µM (active)
CCn1c(=O)c(-c2ccc(-c3cncc(C)n3)cc2Cl)cc2cnc(NCCC3CCN(C)CC3)nc21,Potency,[2],3.16 µM (active)
Cc1cc2c(F)c(Oc3ncnn4cc(OCC(C)OC(=O)C(C)N)c(C)c34)ccc2[nH]1 (configuration not stated),Potency,[2],11.2 µM (active)
COCCNCc1ccc(-c2cc3nccc(Oc4ccc(NC(=S)NC(=O)Cc5ccc(F)cc5)cc4F)c3s2)nc1,Potency,[3],1.36 µM (active)
O=C1NC(=O)C(c2cnc3ccccn23)=C1c1cn2c3c(cc(F)cc13)CN(C(=O)N1CCCCC1)CC2,Potency,[3],0.152 µM (active)
CC[C@]12C=CCN3CC[C@@]4(c5cc([C@@]6(C(=O)OC)C[C@H]7C[C@@H](C(C)(F)F)CN(Cc8c6[nH]c6ccccc86)C7)c(OC)cc5N(C)[C@H]4[C@@](O)(C(=O)OC)[C@@H]1OC(C)=O)[C@@H]32,Potency,[3],0.127 µM (active)
O=C(Nc1ccnc(NC(=O)C2CC2)c1)c1c(Cl)cccc1Cl,"activity change, negative = inhibition",[2],-97%
same,Potency,[3],2.71 µM (active)
c1cc2c(cc1C1OC[C@@H]3C(c4ccc5c(c4)OCO5)OC[C@H]13)OCO2 (some centres not stated),Potency,[4],inactive
same,Potency,[5],inactive
CC[C@H](CC[C@@H](C)[C@H]1CC[C@H]2[C@@H]3CC=C4C[C@@H](O)CC[C@]4(C)[C@H]3CC[C@]12C)C(C)C,"activity change, negative = inhibition",[2],-9.4%
same,Potency,[6],inactive
Cc1nc(NC(=O)N2CCC[C@H]2C(N)=O)sc1-c1ccnc(C(C)(C)C(F)(F)F)c1,"activity change, negative = inhibition",[2],-35.1%
O=C(O)C1=CCCN(CCOC(c2ccc(C(F)(F)F)cc2)c2ccc(C(F)(F)F)cc2)C1,Potency,[7],> 46 µM (inactive)
same,Potency,[8],> 46 µM (inactive)
same,Potency,[9],inactive
same,Potency,[10],inactive
same,Potency,[11],inactive
same,outcome,[12],inactive
same,"activity change, negative = inhibition",[2],-6.97%
same,Potency,[5],inactive
same,Potency,[13],inactive
same,Z-AUC,[14],-1.16 (inactive)
same,Z-AUC,[14]; measured here: PEO1 parental Z-AUC,-0.857
same,Z-AUC,[14]; measured here: PEO4 Z-AUC,-0.457
Cc1sc2c(c1C)C(c1ccc(Cl)cc1)=NC(CC(N)=O)c1nnc(C)n1-2 (configuration not stated),"activity change, negative = inhibition",[2],-23.3%
same,Potency,[4],0.105 µM (active)
NS(=O)(=O)NCCNc1nonc1C(=Nc1ccc(F)c(Br)c1)NO,"activity change, negative = inhibition",[2],-14.4%
CN(C)C1CCN(C(=O)c2ccc(NC(=O)Nc3ccc(-c4nc(N5CCOCC5)nc(N5CCOCC5)n4)cc3)cc2)CC1,Potency,[2],1.58 µM (active)
CN[C@H]1CN(c2ccc3c(=O)c(C(=O)O)cn(-c4nccs4)c3n2)C[C@@H]1OC,Potency,[3],0.622 µM (active)
CN1CCN(c2ccc(OC(F)(F)F)c(Nc3ncc4c(n3)-c3c(c(C(N)=O)nn3CCO)CC4)c2)CC1,"activity change, negative = inhibition",[2],-77.5%
Nc1nc2c(c(=O)[nH]1)N1CN(c3ccc(C(=O)N[C@@H](CCC(=O)O)C(=O)O)cc3)CC1CN2 (some centres not stated),"activity change, negative = inhibition",[2],-83.8%
same,Potency,[3],3.41 µM (active)
COc1ccc(/C=C\c2cc(OC)c(OC)c(OC)c2)cc1O,"activity change, negative = inhibition",[2],-68.5%
NC[C@H]1O[C@H](O[C@H]2[C@H](O)[C@@H](O[C@H]3O[C@H](CO)[C@@H](O)[C@H](N)[C@H]3O)[C@H](N)C[C@@H]2N)[C@H](N)C[C@@H]1O,"activity change, negative = inhibition",[2],-8.09%
